# Measured values from PubChem BioAssay.
# The source made the active and inactive calls.
# Columns and labels:
# [1] = small molecules captured by biotinylated probe aFSTL3 – biochemical, small-molecule microarray, fluorescence 635/667, stem cell growth factor project, primary screen (AID 1064); conditions: higher = more signal;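 note: measures binding of the biotinylated anti-FSTL3 antibody to printed compounds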
# [2] = binders from COS7 lysate, DM2A8 probe, primary screen, torsin A project, cell lysate, small-molecule microarray, fluorescence 635/667 (AID 1065); conditions: higher = more signal, COS7 lysate expressing mutant human TOR1A
# [3] = small molecules captured by biotinylated probe aFGF2 – biochemical, small-molecule microarray, fluorescence 635/667, stem cell growth factor project, primary screen (AID 1067); conditions: higher = more signal;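 note: measures binding of biotinylated aFGF2 protein to printed compounds on slides; z-score merges feature fluorescence and signal-to-noise across triplicate slides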
# [4] = small molecules captured by biotinylated probe aFGF10 – biochemical, small-molecule microarray, fluorescence 635/667, stem cell growth factor project, primary screen (AID 1071); conditions: higher = more signal;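 note: score merges 667 nm spot intensity and signal to noise from triplicate slides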
# [5] = molecular target: Neurogenic locus notch homolog protein 2 (Homo sapiens) (UniProt Q04721); assay: small molecules binding Notch2 protein – biochemical, small-molecule microarray, 635 nm fluorescence, stem cell growth factors, primary screen (AID 1073); conditions: higher = more signal
# [6] = molecular target: Pro-neuregulin-1, membrane-bound isoform (Homo sapiens) (UniProt Q02297); assay: small molecules binding neuregulin-1 protein – biochemical, small-molecule microarray, fluorescence 635/667, psychiatric disease protein project, primary screen (AID 1075); conditions: NRG1 binding, 635 nm fluorescence, higher = more signal;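 note: score combines 667 nm spot fluorescence with signal to noise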
# [7] = test system: Neuregulin-1 EGF-like domain; assay: small molecules binding NRG1 EGF domain – biochemical, small-molecule microarray, 635 nm fluorescence, primary screen (AID 1081); conditions: higher = more signal;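 note: binding of the protein to compounds printed on small-molecule microarray slides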
# [8] = FRG1 expression reporter modulators in myotubes – cell-based, C2C12 myotubes, firefly/Renilla luciferase, luminescence, FRG1 inhibition for FSHD, primary screen (AID 1084); conditions: FRG1 promoter luciferase, higher = more signal, called active from +8 up or from −8 down
# [9] = small molecules captured by biotinylated probe aFST – biochemical, small-molecule microarray, fluorescence 635/667, stem cell growth factor project, primary screen (AID 1086); conditions: higher = more signal;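 note: score merges 667 nm fluorescence with signal-to-noise of each printed compound spot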
# [10] = binders of probe aHhip on microarray, primary screen, stem cell growth factor project, biochemical, small-molecule microarray, fluorescence 635/667 (AID 1087); conditions: higher = more signal;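 note: score merges spot fluorescence at 667nm with spot signal to noise ratio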
# Sequence of Pro-neuregulin-1, membrane-bound isoform (Homo sapiens) (Q02297 whole entry, looked up, the tested form may be a part, canonical isoform): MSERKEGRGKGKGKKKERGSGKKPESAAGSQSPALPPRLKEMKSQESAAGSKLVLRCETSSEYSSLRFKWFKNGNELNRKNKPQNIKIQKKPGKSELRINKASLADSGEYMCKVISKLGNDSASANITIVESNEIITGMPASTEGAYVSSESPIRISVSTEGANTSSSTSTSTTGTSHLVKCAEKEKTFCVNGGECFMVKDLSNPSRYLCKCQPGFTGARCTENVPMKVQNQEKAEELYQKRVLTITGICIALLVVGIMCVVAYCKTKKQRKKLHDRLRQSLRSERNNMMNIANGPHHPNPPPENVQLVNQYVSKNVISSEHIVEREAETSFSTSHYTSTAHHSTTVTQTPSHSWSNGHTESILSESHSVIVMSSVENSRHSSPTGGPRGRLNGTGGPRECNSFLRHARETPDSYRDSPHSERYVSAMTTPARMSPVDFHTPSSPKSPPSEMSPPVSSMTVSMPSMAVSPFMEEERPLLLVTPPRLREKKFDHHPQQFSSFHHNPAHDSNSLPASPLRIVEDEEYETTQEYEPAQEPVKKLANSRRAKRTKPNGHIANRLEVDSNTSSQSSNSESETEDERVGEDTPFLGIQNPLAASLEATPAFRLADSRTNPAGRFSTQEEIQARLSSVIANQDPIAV
# Sequence of Neurogenic locus notch homolog protein 2 (Homo sapiens) (Q04721 whole entry, looked up, canonical isoform): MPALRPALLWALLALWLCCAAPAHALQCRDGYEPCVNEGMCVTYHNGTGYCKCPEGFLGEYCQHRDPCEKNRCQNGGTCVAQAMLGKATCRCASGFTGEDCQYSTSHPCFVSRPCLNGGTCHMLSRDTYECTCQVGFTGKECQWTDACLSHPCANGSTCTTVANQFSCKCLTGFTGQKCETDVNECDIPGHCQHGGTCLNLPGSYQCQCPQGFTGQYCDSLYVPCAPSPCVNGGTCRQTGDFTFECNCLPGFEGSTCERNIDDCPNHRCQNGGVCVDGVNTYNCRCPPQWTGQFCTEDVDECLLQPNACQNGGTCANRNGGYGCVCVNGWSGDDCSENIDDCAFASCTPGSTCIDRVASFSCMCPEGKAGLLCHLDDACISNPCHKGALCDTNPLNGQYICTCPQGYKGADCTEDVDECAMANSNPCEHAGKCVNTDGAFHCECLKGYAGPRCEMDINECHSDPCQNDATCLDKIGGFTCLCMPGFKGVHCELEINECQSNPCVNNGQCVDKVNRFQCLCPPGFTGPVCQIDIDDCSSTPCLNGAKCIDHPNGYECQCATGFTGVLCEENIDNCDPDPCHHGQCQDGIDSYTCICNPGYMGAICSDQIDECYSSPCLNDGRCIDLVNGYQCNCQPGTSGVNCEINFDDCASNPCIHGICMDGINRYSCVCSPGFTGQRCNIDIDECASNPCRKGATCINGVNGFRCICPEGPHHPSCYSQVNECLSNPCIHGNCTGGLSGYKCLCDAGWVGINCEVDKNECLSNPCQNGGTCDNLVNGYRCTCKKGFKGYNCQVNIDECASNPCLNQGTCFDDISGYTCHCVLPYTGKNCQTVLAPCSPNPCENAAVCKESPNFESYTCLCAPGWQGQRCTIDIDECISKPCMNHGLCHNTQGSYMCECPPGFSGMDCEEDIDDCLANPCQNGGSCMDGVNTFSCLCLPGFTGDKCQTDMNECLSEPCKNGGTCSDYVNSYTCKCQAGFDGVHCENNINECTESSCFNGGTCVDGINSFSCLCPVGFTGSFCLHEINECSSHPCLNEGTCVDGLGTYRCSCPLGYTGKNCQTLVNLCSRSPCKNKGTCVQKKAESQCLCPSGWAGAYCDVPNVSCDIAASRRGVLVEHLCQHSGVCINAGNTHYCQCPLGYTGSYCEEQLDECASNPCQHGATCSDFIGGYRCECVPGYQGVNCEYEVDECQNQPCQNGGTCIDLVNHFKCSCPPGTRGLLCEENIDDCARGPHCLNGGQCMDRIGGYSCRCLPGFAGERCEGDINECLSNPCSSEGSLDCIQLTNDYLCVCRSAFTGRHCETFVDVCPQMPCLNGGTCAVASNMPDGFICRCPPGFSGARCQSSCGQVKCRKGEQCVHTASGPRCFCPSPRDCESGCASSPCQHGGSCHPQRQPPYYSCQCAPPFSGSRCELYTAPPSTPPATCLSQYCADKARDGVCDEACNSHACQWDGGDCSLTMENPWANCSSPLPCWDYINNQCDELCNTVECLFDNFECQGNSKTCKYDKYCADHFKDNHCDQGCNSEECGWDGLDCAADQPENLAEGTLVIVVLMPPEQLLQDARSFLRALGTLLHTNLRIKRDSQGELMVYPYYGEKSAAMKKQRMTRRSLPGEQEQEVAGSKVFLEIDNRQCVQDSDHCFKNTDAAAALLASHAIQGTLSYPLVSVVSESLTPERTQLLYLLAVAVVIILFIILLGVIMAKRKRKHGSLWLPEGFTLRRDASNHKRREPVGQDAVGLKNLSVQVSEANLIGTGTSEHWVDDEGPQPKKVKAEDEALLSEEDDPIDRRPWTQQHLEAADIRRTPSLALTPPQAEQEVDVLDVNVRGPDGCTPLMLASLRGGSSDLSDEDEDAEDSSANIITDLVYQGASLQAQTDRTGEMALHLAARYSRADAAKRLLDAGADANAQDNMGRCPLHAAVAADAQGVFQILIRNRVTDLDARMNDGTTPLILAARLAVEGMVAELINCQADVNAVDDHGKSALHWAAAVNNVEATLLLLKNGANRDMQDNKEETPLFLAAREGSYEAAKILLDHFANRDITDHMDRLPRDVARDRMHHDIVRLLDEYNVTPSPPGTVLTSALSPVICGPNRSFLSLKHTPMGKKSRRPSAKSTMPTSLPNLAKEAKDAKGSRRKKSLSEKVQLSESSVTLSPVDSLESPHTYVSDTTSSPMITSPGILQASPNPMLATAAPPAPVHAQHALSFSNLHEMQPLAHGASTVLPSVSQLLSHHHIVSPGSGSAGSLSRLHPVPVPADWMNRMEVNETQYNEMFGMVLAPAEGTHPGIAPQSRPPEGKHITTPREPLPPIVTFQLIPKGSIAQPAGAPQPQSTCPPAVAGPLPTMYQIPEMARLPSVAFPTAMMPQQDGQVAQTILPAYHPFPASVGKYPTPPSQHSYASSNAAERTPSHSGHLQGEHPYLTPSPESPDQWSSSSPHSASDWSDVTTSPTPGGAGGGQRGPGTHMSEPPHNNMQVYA
Compound,composite z-score [1],composite z-score [2],composite z-score [3],composite z-score [4],composite z-score [5],composite z-score [6],composite z-score [7],z-score [8],composite z-score [9],composite z-score [10]
C[C@H]1C2[C@H](Cc3ccccc3)NC(=O)[C@]23C(=O)NCC(=O)N2CCC[C@H]2C(=O)NC/C=C\C/C=C/C3[C@@H]2O[C@]12C (stereo not given in full),-0.376,0.171,-0.087,0.557,0.726,-0.139,-0.0828,0.276 (inactive),-0.274,0.123
COc1cc2c(cc1O)C(c1ccc(CN3CCCC3)cc1)N(Cc1ccc([N+](=O)[O-])o1)CC2 (stereo not given),-0.649,-0.533,-0.158,0.0497,0.345,2.15,0.936,1.06 (inactive),-0.21,-0.354
COC(=O)[C@@]1(Cc2ccc(F)cc2)[C@H]2c3cc(C(=O)N(C)C)n(CCN4CCOCC4)c3C[C@H]2CN1C(=O)c1ccccc1,0.59,-0.141,0.0141,0.58,1.63,1.51,0.654,1.56 (inactive),0.416,0.664
CCCC[C@@H]1C[C@H]1[C@@H](NC(=O)Cc1ccccc1)c1ccc(Cl)cc1,0.409,0.469,0.428,0.671,1.63,1.72,1.19,-2.4 (inactive),1.46,-0.193
C[N+](C)(C)CCCC[C@@H]1NC(=O)[C@H]2C[C@@H](C(=O)NCCCCCNC(=O)CS)[C@@H](c3ccc(O)cc3)N2C1=O,-0.257,-0.0727,-0.118,0.198,0.363,1.55,0.745,-1.04 (inactive),0.104,0.0623
O=C1O[C@H](c2ccccc2)[C@H](c2ccccc2)N2[C@H]1[C@@H](C(=O)NC[C@H](O)c1ccccc1)[C@]1(C(=O)Nc3ccc(C#CCCO)cc31)[C@H]2c1ccccc1OCCO,-0.211,0.307,-0.141,0.453,0.253,1.25,1.34,-0.0302 (inactive),0.152,0.0505
C=CCNC(=O)[C@@H]1[C@H]2C(=O)O[C@H](c3ccccc3)[C@H](c3ccccc3)N2[C@H](c2ccccc2OCCO)[C@@]12C(=O)N(C(=O)OCCOC)c1ccc(C#CCCO)cc12,-0.0812,0.693,0.0645,1.05,0.742,1.2,1.21,0.0106 (inactive),-0.66,0.277
CN(C)CCCNC(=O)[C@@H]1c2ccccc2C(=O)N(C2Cc3ccccc3C2)[C@H]1c1ccc(CO)cc1,0.158,0.345,-0.0566,-0.273,0.175,0.618,0.849,-1.3 (inactive),0.178,-0.151
CCC(CC)C(O)C1C=CC2C(=O)N(C)C(=O)C2N1N1CCCCC1 (stereo not given),0.104,0.816,0.121,0.837,1.31,1.83,1.23,0.855 (inactive),1.29,0.281
COc1cc2c(cc1O)C(C1CC1)N(Cc1ccc([N+](=O)[O-])o1)CC2 (stereo not given),-0.0848,-0.242,-0.0226,0.682,1.52,1.49,1.03,-1.1 (inactive),0.609,-0.0003
C=CCOC(=O)[C@H]1[C@@H]2C(=O)O[C@@H](c3ccccc3)[C@@H](c3ccccc3)N2[C@@H](c2ccc(OCCOC(=O)[C@H]3C[C@H]4C(=O)NCC(=O)N4[C@H]3c3ccc(O)cc3)cc2)[C@]12C(=O)Nc1ccc(I)cc12,-0.309,1.03,-0.0867,0.202,0.636,0.346,0.869,-1.35 (inactive),0.392,0.064
O=c1cccc(-c2ccccc2C(F)(F)F)o1,0.912,-0.0924,0.409,-0.331,-0.489,-0.168,0.381,0.364 (inactive),0.862,0.173
